The panel holds about 83,000 compounds, 20% with a hit somewhere; the sample as a whole holds those more often.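 Percent growth is the endpoint: 0 to 100 indicates growth inhibition (40 means 60% inhibition), 0 means no net growth, and negative values indicate cell death.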 A number with no mark means an inactive call. The source made the active and inactive calls. The calls were made as follows: active = growth percent below 10; inactive = the rest.
Key:
Test in all cases: NCI-60 one-dose screen, 48 h (100 = growth as untreated, 0 = no growth, -100 = all killed)
Conditions in all cases: 10 µM
HT29 colon = test system: HT29 colon
SNB-75 CNS = test system: SNB-75 CNS
SNB-19 CNS = test system: SNB-19 CNS
U251 CNS = test system: U251 CNS
PC-3 prostate = test system: PC-3 prostate
SK-MEL-5 melanoma = test system: SK-MEL-5 melanoma
UACC-62 melanoma = test system: UACC-62 melanoma
LOX IMVI melanoma = test system: LOX IMVI melanoma
SK-MEL-28 melanoma = test system: SK-MEL-28 melanoma

| SMILES | growth (HT29 colon) | growth (SNB-75 CNS) | growth (SNB-19 CNS) | growth (U251 CNS) | growth (PC-3 prostate) | growth (SK-MEL-5 melanoma) | growth (UACC-62 melanoma) | growth (LOX IMVI melanoma) | growth (SK-MEL-28 melanoma) |
| --- | --- | --- | --- | --- | --- | --- | --- | --- | --- |
| Cc1ccc(S(=O)(=O)Oc2ccc3c4c(c(=O)oc3c2)CCCCC4)cc1 | 6.29% (active) | 76.2% | 86.8% | 38.7% | 33.5% | 20.5% | 56.5% | 62.8% | 79.5% |
| COc1ccc(Nc2ncnc3c2c(SC)nn3-c2ccccc2)cc1 | 87.2% | 65.8% | 91.6% | 84.1% | 70.4% | 94.8% | 86.4% | 92.7% | 99.1% |
| Cc1ncc(-c2ccoc2)c(NC2CCCCCC2)n1 | 99.4% | 97% | 105% | 93.5% | 105% | 99.6% | 104% | 96.9% | 128% |
| COc1ccc(-c2nc3ncccn3c2-c2nnc(-c3ccsc3C)o2)cc1 | 103% | 17.5% | 68.9% | 72.4% | 83.6% | 81% | 78.3% | 88.4% | 78.2% |
| O=C(Nc1cccc(-n2cc(-c3ccncc3)c(-c3ccc(O)c(Cl)c3)n2)c1)c1cc(C(F)(F)F)cc(C(F)(F)F)c1 | 48.2% | 59.4% | 88.4% | 33.1% | 24.2% | 56.4% | 72.4% | 37.1% | 70.8% |
| COC(=O)[C@@H]1[C@H](O)[C@H](C)[C@H](O)[C@@](C)(O)/C=C\C=C(C)C(=O)Nc2c(C)c(OC(C)=O)c3c(c2O)C(=O)C(C)=C2OCOC(=C23)C(C)=C[C@@](C)(O)[C@H](O)[C@@H](C)[C@H]1OC(C)=O | 111% | 81.9% | 112% | 104% | 22% | 98% | 97.8% | 104% |  |
| CCOC(=O)CCC(NC(=O)c1ccc(N)cc1)C(=O)OCC (stereo not drawn) | 99.4% | 113% | 109% | 105% | 89.8% | 105% | 103% | 100% | 105% |
| CN(C)c1ccc(/C=C/C=N/NC(=O)c2cc(O)c(O)c(O)c2)cc1 | 111% | 81.3% | 79.9% | 59.7% | 85.8% | 92.9% | 107% | 91.4% | 108% |
| COc1cc2nc(Nc3cccc(C(=O)O)c3)nc(N)c2cc1OC | 103% | 94.6% | 102% | 99% | 90.4% | 99.7% | 90.2% | 96.3% | 103% |
| CCN(CC)CCSCCN(CC)CC | 104% | 96.3% | 106% | 91.7% | 96.5% | 99.6% | 102% | 99% | 103% |
| COc1cc(/C(=C2/O[C@@H]([C@H]3COC(C)(C)O3)[C@H]3OC(C)(C)O[C@@H]23)c2ccc3ccccc3c2)cc(OC)c1OC | 41% | 41.1% | 29% | 18% | 27% | 38.3% | 46.5% | 46.4% |  |
| CCCCCCCNc1nc(C=O)ncc1-c1ccc(C(F)(F)F)cc1 | 86.8% | 97% | 91.1% | 86.1% | 79.8% | 97.6% | 116% | 90.7% | 104% |
| O=C(Nc1cccc(-n2cc(-c3ccncc3)c(-c3ccc(O)c(Cl)c3)n2)c1)c1cccc(C(F)(F)F)c1 | 31.8% | 39.4% | 69.7% | -27.9% (active) | 21% | 34.6% | 37.9% | 33% | 43.9% |
| O=C(NC(Cc1ccc(O)cc1)C(=O)N=Nc1c(O)[nH]c2ccccc12)c1ccccc1 (stereo not drawn) | 101% | 96.2% | 96.9% | 97.7% | 98.5% | 92.4% | 88.1% | 89.1% | 109% |
| COc1ccc(-c2nn(-c3cccc(NC(=O)c4ccc(N5CCOCC5)c(C(F)(F)F)c4)c3)cc2-c2ccncc2)cc1Cl | 11.2% | 47% | 81.4% | 23.6% | 42.7% | 68.2% | 74.3% | 74.2% | 72.3% |
